Test results from PubChem BioAssay (Tox21).
Where “and” joins values, the source holds several entries; their conditions need not be identical. Equal values may be shown once. Results filed as inconclusive are left out. Some compounds were tested as several samples or in several runs, with calls that do not always agree. Calls of active or inactive are those of the source. Unless noted, calls follow the shape of the dose curve; as a rule, active = well fitted cell-killing curve with a large enough effect in the repeat runs; inconclusive = weak or mixed curves, or effect the other way; inactive = no such curve, though single readings can be large or run the other way.

molecular target: Thyrotropin receptor (Homo sapiens) (UniProt P16473); assay: qHTS assay to identify small molecule antagonists of the thyroid stimulating hormone receptor (TSHR) signaling pathway (AID 1259385; calls by dose curve; also: nearly all actives have a fitted effect of over 20% in size); settings: TSHR-HEK293 cAMP HTRF, TSH-stimulated antagonist mode; series mostly up to 92.4 µM; activity change, negative = inhibition: at the top concentration
Sequence (P16473 whole entry, looked up): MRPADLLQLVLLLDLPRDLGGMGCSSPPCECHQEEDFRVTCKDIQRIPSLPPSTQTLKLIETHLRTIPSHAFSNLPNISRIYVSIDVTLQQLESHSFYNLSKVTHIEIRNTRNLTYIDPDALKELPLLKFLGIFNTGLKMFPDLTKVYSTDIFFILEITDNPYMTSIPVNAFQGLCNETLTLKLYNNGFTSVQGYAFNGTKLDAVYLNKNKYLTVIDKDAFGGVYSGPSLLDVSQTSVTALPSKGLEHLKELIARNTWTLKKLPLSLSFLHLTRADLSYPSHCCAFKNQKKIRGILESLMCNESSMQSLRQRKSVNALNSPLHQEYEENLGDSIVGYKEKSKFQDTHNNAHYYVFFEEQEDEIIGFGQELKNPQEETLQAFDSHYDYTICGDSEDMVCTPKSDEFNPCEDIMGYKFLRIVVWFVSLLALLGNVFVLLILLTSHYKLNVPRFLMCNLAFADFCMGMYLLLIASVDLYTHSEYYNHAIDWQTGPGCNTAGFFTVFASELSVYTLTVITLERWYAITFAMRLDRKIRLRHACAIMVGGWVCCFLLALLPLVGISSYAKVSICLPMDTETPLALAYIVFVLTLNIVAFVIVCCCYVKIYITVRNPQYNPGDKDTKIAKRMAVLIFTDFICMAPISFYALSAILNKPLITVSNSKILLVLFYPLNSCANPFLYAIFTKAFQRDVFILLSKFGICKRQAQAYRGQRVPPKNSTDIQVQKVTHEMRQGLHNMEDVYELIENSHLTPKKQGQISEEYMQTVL
Procedure, shortened: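 TSHR-HEK293 cells were plated and held 18 h at 37C/5% CO2, then given compound plus Ro20-1724 and stimulated with TSH at 1.5 ng/mL final. After 30 min at room temperature, cAMP was detected with cAMP-d2/anti-cAMP-cryptate (1 h) by fluorescence.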
% is scaled to controls: 0 for no effect and ±100 for the full control effect; potency is read from the fitted curve at half-maximal effect.

Q: Which “activity change, negative = inhibition” value does the source give for `CC1COc2c(N3CCN(C)CC3)c(F)cc3c(=O)c(C(=O)O)cn1c23` (configuration not stated) here?
A: -1.22% [at 42.5 µM] (inactive)

Q: Which “activity change, negative = inhibition” value does the source give for `CCc1ccc(C(c2ccc(CC)cc2)C(Cl)Cl)cc1` here?
A: -9.96% (inactive)

Q: For `O=C(O)CP(=O)(O)O`, which “activity change, negative = inhibition” value is on record?
A: -0.206% [at 42.5 µM] (inactive)

Q: Which Potency does the source give for `c1ccc2c(c1)-c1cccc3c1c-2cc1ccccc13` here?
A: inactive

Q: With `NCCO` as the molecule, how does the Potency read?
A: inactive

Q: Which Potency does the source give for `CCCCCCCCCCCCCC[P+](CCCC)(CCCC)CCCC` here?
A: 54.2 µM (active) and 48.6 µM (active)

Q: Which Potency does the source give for `O=C(O)c1cn(-c2ccc(F)cc2)c2cc(N3CCNCC3)c(F)cc2c1=O` here?
A: inactive

Q: For `CCCCC/C=C/CC1CC(=O)OC1=O` (configuration not stated), which “activity change, negative = inhibition” value is on record?
A: 0.283% (inactive)

Q: For `CCC(C)(Oc1ccc(C2(c3ccc(OC(C)(CC)C(=O)O)cc3)CCCCC2)cc1)C(=O)O` (configuration not stated), which “activity change, negative = inhibition” value is on record?
A: -2.31% [at 42.5 µM] (inactive)

Q: For `CCc1cc(C(C)(C)C)c(O)c(C(C)(C)C)c1`, which Potency is on record?
A: inactive

Q: Which “activity change, negative = inhibition” value does the source give for `NCCCCCC(=O)O` here?
A: 0.715% [at 42.5 µM] (inactive)

Q: Which Potency does the source give for `NNCCc1ccccc1` here?
A: inactive

Q: With `Nc1nc2ccccc2[nH]1` as the molecule, how does the Potency read?
A: inactive

Q: For `O=C(Oc1ccccc1)c1ccccc1O`, which Potency is on record?
A: inactive

Q: With `NC(N)=NC(=O)Cc1c(Cl)cccc1Cl` as the molecule, how does the “activity change, negative = inhibition” value read?
A: 1.01% [at 42.5 µM] (inactive)

Q: For `CCCNC(C)C(=O)Nc1ccccc1C` (configuration not stated), which “activity change, negative = inhibition” value is on record?
A: 1.72% [at 42.5 µM] (inactive)

Q: With `CC(=O)O[C@]1(C(C)=O)CC[C@H]2[C@@H]3C[C@H](C)C4=CC(=O)CC[C@]4(C)[C@H]3CC[C@@]21C` as the molecule, how does the “activity change, negative = inhibition” value read?
A: 4.41% (inactive)

Q: Which activity change, negative = inhibition does the source give for `NC(Cc1ccc(Cl)cc1)C(=O)O` (configuration not stated) here?
A: 0.481% [at 0.349 µM] (inactive)

Q: With `O=C1CC2(CCCC2)CC(=O)N1CCCCN1CCN(c2ncccn2)CC1` as the molecule, how does the Potency read?
A: inactive

Q: Which “activity change, negative = inhibition” value does the source give for `CC(=O)CC(=O)Nc1ccc2[nH]c(=O)[nH]c2c1` here?
A: -0.351% (inactive)

Q: Which Potency does the source give for `c1ccc2cc3c(ccc4ccccc43)cc2c1` here?
A: inactive

Q: With `Cc1c(O)cccc1C(=O)N[C@@H](CSc1ccccc1)[C@H](O)CN1C[C@H]2CCCC[C@H]2C[C@H]1C(=O)NC(C)(C)C` as the molecule, how does the Potency read?
A: inactive

Q: For `CCN1CCCC1CNC(=O)c1cc(S(=O)(=O)CC)c(N)cc1OC` (configuration not stated), which “activity change, negative = inhibition” value is on record?
A: -5.54% [at 42.5 µM] (inactive)

Q: Which Potency does the source give for `CCC[C@H](N[C@@H](C)C(=O)N1[C@H](C(=O)O)C[C@@H]2CCCC[C@@H]21)C(=O)OCC` here?
A: inactive

Q: With `CC(C)(C)NCC(O)c1cc(O)cc(O)c1` (configuration not stated) as the molecule, how does the “activity change, negative = inhibition” value read?
A: 7.31% [at 42.5 µM] (inactive)

tested on: not listed separately; assay: qHTS assay to identify small molecule agonists of the estrogen receptor alpha (ER-alpha) signaling pathway in the presence of an antagonist - cell viability counter screen (AID 1259386); settings: VM7Luc4E2 viability, CellTiter-Fluor fluorescence, 22 h; series mostly up to 92.4 µM; activity change, negative = cytotoxicity: at the top concentration;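 also: cells exposed to compounds for 22 h at 37 °C before the viability read; nearly all actives have a fitted effect of over 30% in size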
Procedure, shortened: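 Cytotoxicity was measured in parallel with the ERE-luciferase agonist screen, in the same wells. The cells were VM7Luc4E2, which endogenously express ER-alpha, and treatment was with compounds plus 10.0nM ICI-182,780 for 22hr.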

Q: With `CC1COc2c(N3CCN(C)CC3)c(F)cc3c(=O)c(C(=O)O)cn1c23` (configuration not stated) as the molecule, how does the “activity change, negative = cytotoxicity” value read?
A: 0.566% [at 42.5 µM] (inactive)

Q: Which Potency does the source give for `CCc1ccc(C(c2ccc(CC)cc2)C(Cl)Cl)cc1` here?
A: inactive

Q: Which “activity change, negative = cytotoxicity” value does the source give for `O=C(O)CP(=O)(O)O` here?
A: -0.738% [at 42.5 µM] (inactive)

Q: For `CCn1cc(C(=O)O)c(=O)c2cc(F)c(N3CCNC(C)C3)c(F)c21` (configuration not stated), which “activity change, negative = cytotoxicity” value is on record?
A: -0.683% [at 42.5 µM] (inactive)

Q: Which Potency does the source give for `c1ccc2c(c1)-c1cccc3c1c-2cc1ccccc13` here?
A: inactive

Q: Which “activity change, negative = cytotoxicity” value does the source give for `NC(N)=Nc1nc(CSCC/C(N)=N/S(N)(=O)=O)cs1` here?
A: -6.39% [at 42.5 µM] (inactive)

Q: Which Potency does the source give for `NCCO` here?
A: inactive

Q: Which Potency does the source give for `CCCCCCCCCCCCCC[P+](CCCC)(CCCC)CCCC` here?
A: 12.1 µM (active) and 17.2 µM (active)

Q: With `O=C(O)c1cn(-c2ccc(F)cc2)c2cc(N3CCNCC3)c(F)cc2c1=O` as the molecule, how does the Potency read?
A: inactive

Q: Which “activity change, negative = cytotoxicity” value does the source give for `CCCCC/C=C/CC1CC(=O)OC1=O` (configuration not stated) here?
A: 4.36% (inactive)

Q: Which “activity change, negative = cytotoxicity” value does the source give for `CCCC(=O)c1ccccc1` here?
A: 3.98% (inactive)

Q: With `Cc1cc(C2(c3cc(C)c(O)cc3C)OS(=O)(=O)c3ccccc32)c(C)cc1O` as the molecule, how does the Potency read?
A: 30.6 µM (active) and 21.7 µM (active)

Q: For `O=C(OCc1ccccc1)c1ccc(O)cc1`, which Potency is on record?
A: inactive

Q: Which “activity change, negative = cytotoxicity” value does the source give for `CCC(C)(Oc1ccc(C2(c3ccc(OC(C)(CC)C(=O)O)cc3)CCCCC2)cc1)C(=O)O` (configuration not stated) here?
A: 0.0868% [at 42.5 µM] (inactive)

Q: With `CCc1cc(C(C)(C)C)c(O)c(C(C)(C)C)c1` as the molecule, how does the Potency read?
A: inactive

Q: With `CC(=O)CC(C)=O` as the molecule, how does the “activity change, negative = cytotoxicity” value read?
A: 2.11% (inactive)

Q: For `NCCCCCC(=O)O`, which “activity change, negative = cytotoxicity” value is on record?
A: 1.73% [at 42.5 µM] (inactive)

Q: For `NNCCc1ccccc1`, which Potency is on record?
A: inactive

Q: With `Nc1nc2ccccc2[nH]1` as the molecule, how does the Potency read?
A: inactive

Q: For `O=C(Oc1ccccc1)c1ccccc1O`, which Potency is on record?
A: inactive

Q: Which Potency does the source give for `CC(C)(c1ccccc1)c1ccc(Nc2ccc(C(C)(C)c3ccccc3)cc2)cc1` here?
A: inactive

Q: With `NC(N)=NC(=O)Cc1c(Cl)cccc1Cl` as the molecule, how does the “activity change, negative = cytotoxicity” value read?
A: -13.2% [at 42.5 µM] (inactive)

Q: With `CC1=CC(=O)c2ccccc2C1=O` as the molecule, how does the Potency read?
A: 38.6 µM (active) and inactive

Q: With `COc1cc(C(=S)N2CCOCC2)ccc1O` as the molecule, how does the “activity change, negative = cytotoxicity” value read?
A: 0.15% [at 42.5 µM] (inactive)

Q: For `CCCNC(C)C(=O)Nc1ccccc1C` (configuration not stated), which “activity change, negative = cytotoxicity” value is on record?
A: 1.24% [at 42.5 µM] (inactive)

Q: Which Potency does the source give for `CC(=O)O[C@]1(C(C)=O)CC[C@H]2[C@@H]3C[C@H](C)C4=CC(=O)CC[C@]4(C)[C@H]3CC[C@@]21C` here?
A: inactive

Q: For `NC(Cc1ccc(Cl)cc1)C(=O)O` (configuration not stated), which activity change, negative = cytotoxicity is on record?
A: 2.8% [at 0.349 µM] (inactive)

Q: With `O=C1CC2(CCCC2)CC(=O)N1CCCCN1CCN(c2ncccn2)CC1` as the molecule, how does the Potency read?
A: inactive

Q: With `Cc1ccc(-c2cc(C(F)(F)F)nn2-c2ccc(S(N)(=O)=O)cc2)cc1` as the molecule, how does the Potency read?
A: inactive

Q: With `CC(=O)CC(=O)Nc1ccc2[nH]c(=O)[nH]c2c1` as the molecule, how does the “activity change, negative = cytotoxicity” value read?
A: -0.359% (inactive)

Q: Which Potency does the source give for `c1ccc2cc3c(ccc4ccccc43)cc2c1` here?
A: inactive

Q: For `Cc1c(O)cccc1C(=O)N[C@@H](CSc1ccccc1)[C@H](O)CN1C[C@H]2CCCC[C@H]2C[C@H]1C(=O)NC(C)(C)C`, which Potency is on record?
A: 29.8 µM (active) and 11.9 µM (active)

Q: For `O=C(O)c1cccc(C(=O)O)c1`, which Potency is on record?
A: inactive

Q: With `CCN1CCCC1CNC(=O)c1cc(S(=O)(=O)CC)c(N)cc1OC` (configuration not stated) as the molecule, how does the “activity change, negative = cytotoxicity” value read?
A: 0.075% [at 42.5 µM] (inactive)

Q: Which Potency does the source give for `CCC[C@H](N[C@@H](C)C(=O)N1[C@H](C(=O)O)C[C@@H]2CCCC[C@@H]21)C(=O)OCC` here?
A: inactive

Q: Which Potency does the source give for `CCCCCCCCCCCCc1ccccc1O` here?
A: 68.6 µM (active)

Q: With `CC(C)(C)NCC(O)c1cc(O)cc(O)c1` (configuration not stated) as the molecule, how does the “activity change, negative = cytotoxicity” value read?
A: -2.11% [at 42.5 µM] (inactive)
